Our source for the growth values is PubChem BioAssay (NCI).

About 83,000 compounds went through this panel and 20% of them were active in at least one assay; those are over-represented in the sample as a whole.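 48-hour exposure, single concentration, 96-well plates; percent growth endpoint where 0 means no net growth. Active: below 10.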 Activity calls are given as the source filed them.

For the experiment, the system named is MCF7 breast. Description: NCI-60 one-dose screen, 48 h (100 = growth as untreated, 0 = no growth, -100 = all killed). Particulars: 10 µM unless noted. As to the method:
Growth inhibition of the MCF7 human tumor cell line is measured as a screen for anti-cancer activity. Cells are grown in 96 well plates and exposed to the test compound for 48 hours. Compounds are tested at a single concentration, which is 10^-5 M for most compounds. The reported endpoint is percent growth (GI% or GIPRCNT), where numbers from 0 - 100% represent growth inhibition, and numbers from -100% - 0 represent cell death. For example, a value of 40 represents 60% growth inhibition. A value of 0 means no net growth occurred over the course of the experiment. A value of -40 indicates 40% of cells at the beginning of the experiment died by the end of the experiment. A value of -100 means all cells are dead at the end of the experiment.
NCI-60 Human Tumor Cell Lines Screen was performed using the standard one-dose NCI protocol, which is described in more detail at https://dtp.cancer.gov/discovery_development/nci-60/default.htm.
Compounds with GIPRCNT values below 10 were considered active. Activity score was based on GIPRCNT using the following formula: […]
Score is 0 for GIPRCNT values of 100 or above, 50 for GIPRCNT values of 0, and 100 for GIPRCNT values of -100.
For `Cn1ccnc1C(=O)/C=C/c1ccc(NC(=O)Nc2ccc(F)cc2)cc1`, the growth is 10.3% (inactive).
The result for `C/C(=N\NC(N)=O)c1c(O)sc(=O)[nH]c1=O` reads 93.4% (inactive); that for `COc1cc(-c2nc3ccc(-c4nnc(SCC(=O)Nc5ccc(C(C)=O)cc5)o4)cc3[nH]2)cc(OC)c1OC`, 92.6% (inactive).
As to `Clc1ccc2c(NCCCn3ccnc3)c3oc4ccccc4c3nc2c1`, the growth is 18.2% (inactive).
The result for `O=C(O)CCCCCN1C(=O)/C(=C/c2ccc(O)c(O)c2)SC1=S` reads 90.5% (inactive); that for `Cc1c(Nc2nnc(SCC(=O)Nc3sc4c(c3C#N)CCCC4)s2)c(=O)n(-c2ccccc2)n1C`, 93.5% (inactive).
Take `Clc1ccc2c(NCCCn3ccnc3)c3oc4ccc(Cl)cc4c3nc2c1`: the growth is 53.8% (inactive).
For `Oc1c(Cl)cc(Cl)c2ccc(CN3CCCCC3)nc12`, the growth is 28.9% (inactive).
The result for `CCC/C=C/C=C/C(=O)N[C@@H](Cc1cc(F)cc(F)c1)C(=O)N[C@@H]1C(=O)N2CCC[C@H]2C(=O)N2CCCC[C@H]2C(=O)N[C@@H](C)C(=O)N2C[C@H](C)C[C@H]2C(=O)O[C@H]1C` reads 15% (inactive).
The result for `Nc1nc(N)c2c(n1)NC(c1ccc(F)cc1)CC(c1ccc(Nc3nc(NCCO)nc(Nc4ccc(Cl)cc4)n3)cc1)=N2` (stereo not given) reads -66.5% (active); that for `Cn1cc(-c2cc(N)n3nc(-c4cn(C)c5ccc(Cl)cc45)cc3n2)c2cc(Cl)ccc21`, 17.3% (inactive); that for `O=C(CSc1nccc(=O)[nH]1)Nc1ccc(-c2nc3ccccc3[nH]2)cc1`, 103% (inactive).
Take `COC1CCN(Cc2ccc3c(NNC(=O)c4cnccn4)nc4cc(F)ccc4n23)C1` (stereo not given): the growth was 14% (inactive).
The result for `COc1ccc(COc2ccc(/C=C3/C(=O)Nc4cc(Cl)ccc43)cc2)cc1` reads 82.1% (inactive); that for `O=C(N/N=C/c1ccc([N+](=O)[O-])o1)c1[nH]c2ccc(Br)cc2c1-c1ccccc1`, 7.95% (active); that for `CN(C)CCCNc1c2ccc(Cl)cc2nc2c1oc1ccc(Cl)cc12`, -76.4% (active).
The result for `O=C1c2c(c3c4cc(Br)ccc4[nH]c3c3ccc4ccccc4c23)C(=O)N1CCO` reads 34.3% (inactive); that for `O=C(CN1CCOCC1)NNc1ncnc2ccccc12`, 64.6% (inactive); that for `C#C[C@]1(O)CC[C@H]2[C@@H]3CC=C4c5sc(-c6ccc(F)cn6)nc5CC[C@]4(C)[C@H]3CC[C@@]21C`, 12.1% (inactive).
Take `CS(=O)(=O)c1ccc(-c2nc3ccccn3c2/C=N/Nc2nc(-c3ccc(Br)cc3)cs2)cc1`: the growth is 92.4% (inactive).
`CC(C)NC(=O)c1cc(-c2ccc(NC(=O)Nc3ccc(N4CCOCC4)c(C(F)(F)F)c3)cc2)nc2cccnc12`: the growth is 37.2% (inactive).
The result for `C/C(=C(/c1ccc(Cl)cc1)c1ccc(OCCN)cc1)c1ccc(C)cc1` reads 102% (inactive); that for `CN(C)CCCOc1c2ccccc2nc2c1oc1ccc(Cl)cc12`, -16.6% (active); that for `Cc1cc2nc3c4cc(Cl)ccc4n(CC(=S)NCCN(C)C)c3nc2cc1C`, -81.5% (active).
Regarding `O=C(c1ccc(O)cc1)C1[C@H](c2ccc(Cl)cc2)[C@@H](c2ccccc2)NC12C(=O)Nc1ccc(Cl)cc12` (stereo not given in full), the growth was 9.87% (active).
On to `O=C(CCN1C(=O)/C(=C/c2ccccc2F)SC1=S)N1CCOCC1`, for which the growth is 30.1% (inactive).
The result for `O=c1/c(=C\c2ccc(-c3ccccc3)o2)sc2nc(-c3ccccc3)nn12` reads 99.1% (inactive); that for `COC(=O)c1ccc(NC(=S)N2CCc3ccc([N+](=O)[O-])cc3C2)cc1O`, 92.7% (inactive); that for `Clc1ccc2oc3c(NCCCN4CCOCC4)c4ccccc4nc3c2c1`, 7.12% (active).
The result for `CCOC(=O)c1csc(NC(=O)CSc2nc3sc4c(c3c(=O)n2-c2ccc(Cl)cc2)CCCC4)n1` reads 84.3% (inactive); that for `CS(=O)(=O)c1ccc(-c2nc3ccccn3c2-c2nc3ccc([N+](=O)[O-])cc3[nH]2)cc1`, 85.2% (inactive); that for `Cc1cc(C(NC(=O)CCCCCNc2cccc3c2C(=O)N(C2CCC(=O)NC2=O)C3=O)c2cccnc2)c(O)c2ncccc12` (stereo not given), 12.2% (inactive).
The result for `N#Cc1ccc(/C=N/NC(=O)c2[nH]c3ccc(Br)cc3c2-c2ccccc2)s1` reads 5.58% (active).
Take `COc1cc(/C=C/C(=O)c2cc(OC)c(OC)c(OC)c2)ccc1OCc1ccccc1`: the growth was 8.1% (active).
The result for `CCCC(=O)NC(c1ccc2c(c1)OC(F)(F)O2)c1cc(C)c2cccnc2c1O` (stereo not given) reads 24.1% (inactive); that for `COc1cc(/C=C/C(=O)c2cc(OC)c(OC)c(OC)c2)ccc1OCc1ccc(F)cc1`, 10.8% (inactive); that for `COC(=O)C1CCCN(S(=O)(=O)/N=C2\NC(=O)NC2=C(Cl)Cl)C1` (stereo not given), 20.4% (inactive).
Take `CC(C)(C)Nc1nc2c(OCCc3ccccc3)cccn2c1-c1ccccc1Cl`: the growth was -10.6% (active).
On to `CC(=O)Oc1ccccc1C(=O)Nc1cc(C(C)C)ccc1C`, for which the growth is 9.56% (active).
Take `C#Cc1nc(C2=C(C)/C(=N/OCc3ccccc3)CC2)cs1`: the growth was 49.5% (inactive).
